The list is not random: actives were taken first. Their share in the collection is about 19%.
IL-1B inflam inh: blocks inflammasome-driven IL-1 beta release; THP-1 LPS/ATP IL-1B secretion, AlphaLISA, 16 h; active compounds read low; activity change, % at 57.5 µM; 360,000 tested, 4.7% active; AID 743279; in the data active = activity change below about -50%; inconclusive = mostly about -30% to -49%
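THP-1 cells pretreated 1 hr with compounds (up to 57.5 uM final), then stimulated with LPS (250 ng/mL final) plus ATP (1.25 mM final); secreted IL-1B measured by AlphaLISA after 16 hr, decreased signal indicating inhibition.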
S-ASM inh: inhibitors of human secretory acid sphingomyelinase; P17405; placental ASM, HMU-PC fluorogenic substrate, 60 min; Potency, µM (top dose mostly 57.5 µM), actives largely listed as inhibitors; 340,000 tested, 0.006% active
Target sequence (P17405 47-631 limits assumed): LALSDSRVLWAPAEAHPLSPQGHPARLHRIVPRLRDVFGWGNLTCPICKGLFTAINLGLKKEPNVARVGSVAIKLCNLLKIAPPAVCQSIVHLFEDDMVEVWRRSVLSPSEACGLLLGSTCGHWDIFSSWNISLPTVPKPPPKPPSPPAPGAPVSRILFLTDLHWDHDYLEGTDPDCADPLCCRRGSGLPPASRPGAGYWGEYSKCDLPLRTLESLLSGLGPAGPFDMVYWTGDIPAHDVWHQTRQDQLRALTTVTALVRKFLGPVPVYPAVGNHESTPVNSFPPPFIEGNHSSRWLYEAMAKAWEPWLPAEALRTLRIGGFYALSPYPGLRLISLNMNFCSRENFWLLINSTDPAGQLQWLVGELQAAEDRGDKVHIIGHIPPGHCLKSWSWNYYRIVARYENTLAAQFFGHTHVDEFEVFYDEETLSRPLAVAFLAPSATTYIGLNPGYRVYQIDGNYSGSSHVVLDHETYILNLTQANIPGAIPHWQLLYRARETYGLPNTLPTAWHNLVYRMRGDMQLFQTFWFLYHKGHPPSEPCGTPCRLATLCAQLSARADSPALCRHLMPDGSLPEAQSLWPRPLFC
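qHTS format. ASM enzyme prepared from human placenta hydrolyses the fluorogenic substrate HMU-PC0 (9 uM final) over 60 min at 37 °C after a 10 min compound preincubation.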
DT40 TDP1 CPT: DT40-hTDP1 cell growth loss with CPT; chicken DT40 Tdp1-/-;hTDP1 cells + 20 nM CPT, ATP luminescence, 48 h; Potency, µM (highest dose often 46.2 µM), hits mostly inhibitors; 420,000 tested, 12% active; AID 686979; also: nearly all actives have a fitted effect of over 55% in size
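Chicken DT40 Tdp1-/- cells complemented with human TDP1, 400 cells/well, exposed to compounds plus 20 nM camptothecin for at least 48 h at 37 C; viability read as ATP content by CellTiter-Glo luminescence.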
HepG2 viability: counter-screen for TGF-b inhibitors: cytotoxicity in HepG2 cells; AID 588856; Potency, µM (series often up to 46.1 µM), hits mostly cytotoxic; HepG2 CAGA-GFP viability, ATP luminescence, 18 h; 410,000 tested, 0.76% active
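CellTiter-Glo luminescence gave cytotoxicity after 18 hours at 37 degrees C. The cells were HepG2 CAGA-GFP in 1% FBS DMEM, stimulated with 500 pg/mL TGF-beta after compound addition. %Activity was normalised to no-cell wells (complete cell-killing) and DMSO (no toxicity), and curves were fitted and classified.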
TDP1 cell noCPT: qHTS for Inhibitors of human tyrosyl-DNA phosphodiesterase 1 (TDP1): qHTS in cells in absence of CPT | Potency, µM (titrated, usually from 46.2 µM), actives largely listed as inhibitors | DT40 Tdp1-/- hTDP1 cells, no CPT, ATP luminescence, 48 h | 420,000 tested, 15% active; also: nearly all actives have a fitted effect of over 55% in size
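Chicken DT40 Tdp1-/- cells stably complemented with human TDP1 were seeded at 400 cells/well with DMSO in place of 20 nM camptothecin. After compound pinning, cells grew at least 48 hr at 37 °C; viability read by CellTiter-Glo luminescence.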
TGFb inhibitor: blocks TGF-b signaling. Potency, µM (top dose mostly 46.1 µM), usual class: inhibitors. HepG2 CAGA-GFP TGF-b/SMAD3 reporter, GFP fluorescence, 18 h; TGF-beta stimulated, 500 pg/mL final. 410,000 tested, 1.2% active; also: nearly all actives have a fitted effect of over 65% in size
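GFP signal (ex488/em500-530) from TGF-beta-stimulated HEPG2 CAGA-GFP cells, 500 pg/mL final, 18 h at 37 degrees C in DMEM plus 1% FBS, normalized to unstimulated and DMSO-stimulated controls.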
A number is an active result; ! = a repeat was not active; [ ] = another dose, or the depositor's remark. Unless noted, calls follow the shape of the dose curve; as a rule, active = well fitted curve in the direction sought with a large enough effect; inconclusive = small, poorly fitted or top-dose-only effect, or another doubt; inactive = no such curve, though single readings can be large; an effect the other way counts as inactive or inconclusive.

For CNC(=S)N1N=C(c2ccc(C)cc2)CC1c1ccc(OC)c(OC)c1 (configuration not stated) the results were IL-1B inflam inh inactive, S-ASM inh inactive, DT40 TDP1 CPT inconclusive, HepG2 viability inactive, TDP1 cell noCPT 14.6µM and TGFb inhibitor inactive.
Screening O=C(NCc1ccco1)C1CCN(C(=O)N2CCOc3ccc(Cl)cc32)CC1 returned DT40 TDP1 CPT inactive, HepG2 viability inactive, TDP1 cell noCPT inconclusive and TGFb inhibitor inactive.
CC(C)(C)OC(=O)CNC(=O)c1[nH]cnc1C(=O)N[C@@H](CCCCNC(=O)OC(C)(C)C)C(=O)OC(C)(C)C was read as IL-1B inflam inh inconclusive, S-ASM inh inactive, DT40 TDP1 CPT inconclusive, HepG2 viability inactive, TDP1 cell noCPT inconclusive and TGFb inhibitor inconclusive.
`COC(=O)c1ccc(C2c3[nH]c4ccccc4c3C[C@H]3C(=O)N(C4CCN(Cc5ccccc5)CC4)CC(=O)N23)cc1` (some centres not stated) gave IL-1B inflam inh inactive, S-ASM inh inactive, DT40 TDP1 CPT inconclusive, HepG2 viability inactive, TDP1 cell noCPT inconclusive and TGFb inhibitor inactive.
`COC(=O)c1c(NC(NC(=O)C(C)C)C(Cl)(Cl)Cl)sc2c1CCC2` (configuration not stated) gave IL-1B inflam inh inactive, S-ASM inh inactive, DT40 TDP1 CPT 16.4µM, HepG2 viability inactive, TDP1 cell noCPT 13µM and TGFb inhibitor inconclusive.
`Cc1cc(C(C)(C)C)c(O)c(C(C)(C)C)c1` gave IL-1B inflam inh inactive, S-ASM inh inactive, DT40 TDP1 CPT inconclusive, HepG2 viability inactive, TDP1 cell noCPT 13µM! and TGFb inhibitor inactive.
Screening Cc1cccc(C(c2sc3nc(-c4ccco4)nn3c2O)N2CCOCC2)c1 (configuration not stated) returned DT40 TDP1 CPT inactive, HepG2 viability inactive, TDP1 cell noCPT inactive and TGFb inhibitor inactive.
For Cc1ccccc1OCc1ccc(C(=O)N2CCOCC2)o1 the results were IL-1B inflam inh inactive, S-ASM inh inactive, DT40 TDP1 CPT inactive, HepG2 viability inactive, TDP1 cell noCPT inactive and TGFb inhibitor inactive.
Screening Cn1c2ccccc2c2c(C(=O)N3CCN(c4ccccn4)CC3)cn(C3CCCC3)c(=O)c21 returned IL-1B inflam inh -59, S-ASM inh inactive, DT40 TDP1 CPT inconclusive, HepG2 viability inactive, TDP1 cell noCPT 15µM and TGFb inhibitor inactive.
Cc1cc(NC(=O)COc2ccccc2C)ccc1NC(=O)c1cccs1 was read as IL-1B inflam inh -62, S-ASM inh inactive, DT40 TDP1 CPT inactive, HepG2 viability inactive, TDP1 cell noCPT 12µM and TGFb inhibitor inactive.
Screening CCc1ccc(CN2C(=O)c3ccccc3C2C(=O)NCCc2ccc(OC)c(OC)c2)cc1 (configuration not stated) returned DT40 TDP1 CPT inconclusive, HepG2 viability inactive, TDP1 cell noCPT inconclusive and TGFb inhibitor inactive.
`Cc1cc(NC(=O)c2cc(-c3ccc(Br)cc3)on2)nn1Cc1ccc(Cl)cc1` gave DT40 TDP1 CPT inactive, HepG2 viability inactive, TDP1 cell noCPT inactive and TGFb inhibitor inactive.
O=C(NC1CCN(C(=O)Nc2ccccc2Cl)CC1)c1ccco1 was read as IL-1B inflam inh inactive, S-ASM inh inactive[11.5 µM], DT40 TDP1 CPT inactive, HepG2 viability inactive, TDP1 cell noCPT inactive and TGFb inhibitor inactive.
CCOC(=O)[C@]12CCCC=C1N(CCc1ccc(OC)c(OC)c1)C(=O)[C@H](CC(=O)N1CCSCC1)C2 was read as IL-1B inflam inh inactive, DT40 TDP1 CPT 16µM and TDP1 cell noCPT inconclusive.
For Cc1cc(NC(=O)Nc2ccc(C)c(C)c2)no1 the results were IL-1B inflam inh inactive, S-ASM inh inactive, DT40 TDP1 CPT 23µM, HepG2 viability inactive, TDP1 cell noCPT inactive and TGFb inhibitor inactive.
For COc1ccc(-c2csc(NC(C)c3nc4cc(Cl)c(Cl)cc4n3CCOCCO)n2)cc1 (configuration not stated) the results were IL-1B inflam inh inconclusive, S-ASM inh inactive, DT40 TDP1 CPT inconclusive, HepG2 viability inactive, TDP1 cell noCPT 18µM and TGFb inhibitor inconclusive.
For CCc1nc(N2CCN(C(=O)c3ccccc3)CC2)c2c3c(sc2n1)CCCC3 the results were IL-1B inflam inh -78, S-ASM inh inactive, DT40 TDP1 CPT inconclusive, HepG2 viability inactive, TDP1 cell noCPT 23µM and TGFb inhibitor inconclusive.
Screening CC1=C2C(O)C(=O)OC3CC4C(C)(C)C(=O)C=C[C@]4(C)C(CC1)[C@@]23C (some centres not stated) returned DT40 TDP1 CPT inactive and TDP1 cell noCPT inactive.
Cc1cc(NC(=O)C(=O)NCc2cccc(Cl)c2)no1 was read as IL-1B inflam inh inactive, S-ASM inh inactive, DT40 TDP1 CPT inactive, HepG2 viability inactive, TDP1 cell noCPT inactive and TGFb inhibitor inactive.
`CCCCCCCC(=O)N1CCN(c2cc3c(cc2F)c(=O)c(C(=O)O)cn3CC)CC1` gave IL-1B inflam inh inactive, S-ASM inh inactive, DT40 TDP1 CPT 23µM, HepG2 viability inactive, TDP1 cell noCPT inconclusive and TGFb inhibitor inactive.
CCN(CC)CCSc1nnc2c3cc(F)ccc3n(Cc3ccccc3)c2n1 was read as IL-1B inflam inh -63.7, S-ASM inh inactive, DT40 TDP1 CPT inconclusive, HepG2 viability inactive, TDP1 cell noCPT inconclusive and TGFb inhibitor inactive.
`O=C(CCN1CCOCC1)c1ccccc1` gave IL-1B inflam inh -72, S-ASM inh inactive, DT40 TDP1 CPT 2.6µM, HepG2 viability inactive, TDP1 cell noCPT 3.5µM and TGFb inhibitor inconclusive.
COCC(C)NC(=O)CSc1nc2cc(S(=O)(=O)N3CCCCC3)ccc2o1 (configuration not stated) was read as IL-1B inflam inh inactive, S-ASM inh inactive, DT40 TDP1 CPT inactive, HepG2 viability inactive, TDP1 cell noCPT inactive and TGFb inhibitor inactive.
`O=C(Nc1ccc2c(c1)OCO2)c1cc(C2CCCCN2C(=O)c2ccc3c(c2)CCO3)on1` (configuration not stated) gave IL-1B inflam inh inactive, DT40 TDP1 CPT 26µM, HepG2 viability inactive, TDP1 cell noCPT 26µM and TGFb inhibitor inactive.
For CCCn1nc(C(=O)OCn2nnc3ccccc3c2=O)c2ccccc2c1=O the results were IL-1B inflam inh inactive, S-ASM inh inactive, DT40 TDP1 CPT inactive, HepG2 viability inactive, TDP1 cell noCPT inactive and TGFb inhibitor inactive.
`CN(C)S(=O)(=O)c1cccc(NC(=O)c2ccc(COc3ccccc3)cc2)c1` gave IL-1B inflam inh -72.5, S-ASM inh inactive, DT40 TDP1 CPT 18.4µM, HepG2 viability inactive, TDP1 cell noCPT 6.51µM and TGFb inhibitor inactive.
`S=C(Nc1ccc(Cl)cc1)NC1CC2CCC(C1)N2Cc1ccccc1` (configuration not stated) gave IL-1B inflam inh -98, S-ASM inh inactive, DT40 TDP1 CPT 23µM, HepG2 viability inactive, TDP1 cell noCPT 16µM and TGFb inhibitor inconclusive.
`CCOc1ccc2nc(Cl)c(C3CC(c4ccc(C)cc4)=NN3C(=O)CCCC(=O)O)cc2c1` (configuration not stated) gave DT40 TDP1 CPT inactive, HepG2 viability inactive, TDP1 cell noCPT inactive and TGFb inhibitor inactive.
